From PubChem
12-LOX inh – blocks human arachidonate 12S-lipoxygenase | Potency, µM (series often up to 108 µM), without a hit: top-dose activity change, negative = inhibition, most hits filed as inhibitors | AID 1671190 | purified 12hLO, xylenol orange hydroperoxide absorbance | hit rate 1.1% among 580,000 | P18054; note: potency is the fitted concentration of half-maximal effect
Target sequence (P18054 whole entry, looked up): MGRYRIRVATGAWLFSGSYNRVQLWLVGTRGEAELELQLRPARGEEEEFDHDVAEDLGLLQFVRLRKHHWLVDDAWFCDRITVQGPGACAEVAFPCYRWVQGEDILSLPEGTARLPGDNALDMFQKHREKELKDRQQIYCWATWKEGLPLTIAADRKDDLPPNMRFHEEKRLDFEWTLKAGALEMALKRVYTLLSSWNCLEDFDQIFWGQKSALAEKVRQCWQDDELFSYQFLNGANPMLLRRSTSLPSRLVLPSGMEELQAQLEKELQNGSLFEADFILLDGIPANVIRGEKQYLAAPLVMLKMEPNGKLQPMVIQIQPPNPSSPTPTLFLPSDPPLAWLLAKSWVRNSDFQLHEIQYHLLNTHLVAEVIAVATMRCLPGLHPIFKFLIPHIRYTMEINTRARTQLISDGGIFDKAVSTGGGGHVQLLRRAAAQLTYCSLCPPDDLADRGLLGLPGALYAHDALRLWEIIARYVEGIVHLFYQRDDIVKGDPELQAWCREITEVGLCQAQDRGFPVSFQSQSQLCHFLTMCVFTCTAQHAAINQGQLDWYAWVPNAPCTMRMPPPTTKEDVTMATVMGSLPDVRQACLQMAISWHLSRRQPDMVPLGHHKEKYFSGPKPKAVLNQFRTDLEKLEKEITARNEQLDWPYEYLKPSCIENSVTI
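Purified human 12hLO (150 nM final) in 25 mM Hepes, 0.01% Triton X-100, pH 7.0 was preincubated 15 min at room temperature with compound. Then 40 uM arachidonic acid was added, 30 min. Hydroperoxide was read by Fe-XO absorbance ratio 573/405 nm.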
HT1080 IDH1KD tx – kills HT-1080 cells with IDH1 knockdown | hit rate 2% among 360,000 | HT-1080 IDH1 knockdown viability, ATP luminescence, 48 h | Potency, µM (doses to about 46.1 µM), without a hit: at the top dose activity, negative = toxicity, actives largely listed as cytotoxic;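 note: potency is the fitted concentration of half-maximal effect; 0% = DMSO wells and -100% = cell-free medium wells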
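Luminescent ATP read-out (CellTiter-Glo, 10 min at room temperature) after 48 h compound exposure at 37 °C gave viability of IDH1-knockdown HT-1080 cells. Activity was normalised to DMSO and cell-free wells, then fitted as concentration-response curves.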
IL-1B inflam inh – inflammasome signaling inhibition, IL-1 beta readout; THP-1 LPS/ATP IL-1B secretion, AlphaLISA, 16 h; hits give low values; hit rate 4.7% among 360,000; AID 743279; activity change, % at 57.5 µM; in the data active = activity change below about -50%; inconclusive = mostly about -30% to -49%
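Secreted IL-1B measured by AlphaLISA bead assay after 16 h compound exposure of THP-1 cells; compounds (final up to 57.5 uM) added 1 h before LPS (250 ng/mL) and ATP (1.25 mM) stimulation; lower signal means less secretion.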
HT1080NT lethal – kills 2HG-producing HT-1080-NT fibrosarcoma cells; HT-1080-NT fibrosarcoma viability, CellTiter-Glo ATP luminescence, 48 h; Potency, µM (highest dose often 46.1 µM), for the others: at the top dose activity, negative = less viability, actives largely listed as cytotoxic; hit rate 1.6% among 360,000; AID 686970;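 note: NT is the 2HG producing partner of a matched IDH1 knockdown line; potency is the fitted concentration of half-maximal effect; 0% = DMSO-treated cells and -100% = media-only wells without cells; nearly all actives have a fitted effect of over 55% in size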
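Fibrosarcoma NT cells, 750 per well in 5% FBS RPMI, were exposed to compound for 48 hours. Viability: CellTiter-Glo luminescence.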
TDP1 cell noCPT – qHTS for Inhibitors of human tyrosyl-DNA phosphodiesterase 1 (TDP1): qHTS in cells in absence of CPT; DT40 Tdp1-/- hTDP1 cells, no CPT, ATP luminescence, 48 h; AID 686978, 2013; hit rate 15% among 420,000; Potency, µM (top dose mostly 46.2 µM), without a hit: top-dose activity change, negative = growth inhibition, usual class: inhibitors; note: potency is the fitted concentration of half-maximal effect; nearly all actives have a fitted effect of over 55% in size
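A cellular qHTS used chicken DT40 cells lacking endogenous Tdp1 but carrying stably transfected human TDP1. Compounds were applied without camptothecin, and cell growth kinetics were judged by ATP-dependent luminescence after ≥48 hr.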
DT40 TDP1 CPT – DT40-hTDP1 cell growth loss with CPT | chicken DT40 Tdp1-/-;hTDP1 cells + 20 nM CPT, ATP luminescence, 48 h | hit rate 12% among 420,000 | Potency, µM (doses to about 46.2 µM), without a hit: at the top dose activity change, negative = growth inhibition, hits mostly inhibitors | AID 686979; note: potency is the fitted concentration of half-maximal effect; nearly all actives have a fitted effect of over 55% in size
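Chicken DT40 Tdp1-/- cells complemented with human TDP1, 400 cells/well, exposed to compounds plus 20 nM camptothecin for at least 48 h at 37 C; viability read as ATP content by CellTiter-Glo luminescence.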
Starred values were filed as active, the others as inactive; ? = inconclusive; . = not tested or not shown; [ ] = dose if it differs, or a comment. Many of the other results were omitted from the sample, so hits are more common in it than they were. Unless noted, calls come from the whole dose curve; as a rule, active = well fitted curve in the direction sought with a large enough effect; inconclusive = small, poorly fitted or top-dose-only effect, or another doubt; inactive = no such curve, though single readings can be large; an effect the other way counts as inactive or inconclusive. Unless noted, % is set by controls: 0 for no effect and ±100 for the full control effect.

SMILES | 12-LOX inh | HT1080 IDH1KD tx | IL-1B inflam inh | HT1080NT lethal | TDP1 cell noCPT | DT40 TDP1 CPT
CCCCN1C(=O)C(CC(=O)NCCCN(C)C)CC(C(=O)N2CCCCCC2)=C1C (stereo not drawn) | -1% | 0% | 1 | 22% | -8% | -12%
Cc1ccc(CN2C(=O)CCC2C(=O)NCCCN2CCC(C)CC2)cc1 (stereo not drawn) | 167% | 1% | -7 | 8% | 10% | 20%
CCOC(=O)CN1CCN(c2nc3c(c(=O)[nH]c(=O)n3C)n2Cc2ccccc2)CC1 | 8% | . | . | . | . | .
CC1=C/C(=N\OS(=O)(=O)c2ccccc2)C(C)=CC1=O | 0% | 9.2µM* | -98* | 4.6µM* | 0.82µM* | 0.58µM*
CCN(C(=O)Cn1nc2n(c1=O)CCCCC2)c1ccccc1 | 10% | . | . | . | . | .
Cn1cc2c3c(cccc31)CN(C(=O)Cc1ccccc1F)CC2 | -12% | . | . | . | . | .
O=C(NCCc1c[nH]c2ccc(Cl)cc12)c1ccccc1Br | -29% | . | . | . | . | .
O=C1c2[nH]nc(-c3ccccc3O)c2C(c2cccc(Cl)c2)N1Cc1ccco1 (stereo not drawn) | -4% | ? | -12 | ? | 18µM* | ?
CCc1ccc(NC(=O)C(=O)NCCN2CCN(Cc3ccc([N+](=O)[O-])cc3)CC2)cc1 | -22% | 1% | 18 | -2% | 9.2µM* | 10µM*
CN(C)C(=O)N1CCC(C(=O)N2CC(=O)N(C3CCCCC3)CC(OCc3ccncc3)C2)CC1 (stereo not drawn) | 56% | . | . | . | . | .
CCCn1c(CN(Cc2ccccc2)Cc2ccccc2)nc2c1c(=O)n(C)c(=O)n2C | -13% | -1% | -15 | -5% | 15µM* | 23µM*
Cc1ccc(C)c(-c2cc(C)ncc2C)c1 | 4% | . | . | . | . | .
CC(=O)N1c2ccc(S(=O)(=O)NCCC(=O)NC3CCCC(C)C3C)cc2CC1C (stereo not drawn) | 7% | -1% | -52* | -1% | ? | -45%
CC(=O)n1cc([C@H]2C=C(C(=O)N3CCN(Cc4ccccc4)CC3)O[C@@H](OCc3ccc(CO)cc3)C2)c2ccccc21 | 0% | -19% | 0 | -15% | 7.3µM* | 7.3µM*
O=C(COC(=O)CSc1ccc([N+](=O)[O-])cc1)NCCC1=CCCCC1 | ? | -7% | 3 | 4% | 9% | -4%
O=C(OCC(=O)N1CCN(C(=O)c2ccco2)CC1)c1cn(-c2ccccc2)nc1-c1ccccc1 | 12% | -3% | -62* | -1% | ? | ?
N#Cc1ccc(/C=C/C(=O)c2ccc3c(c2)OCCO3)cc1 | -20% | . | . | . | . | .
O=C(C(Sc1nncn1-c1ccccc1F)c1ccccc1)N1CCCC1 (stereo not drawn) | 4% | . | . | . | . | .
CCOc1ccccc1-c1nc(-c2cc3ccc(C)cc3[nH]c2=O)no1 | -1% | -2% | -22 | 1% | ? | 26µM*
CCOc1ccccc1NC(=O)CSc1ncc2c(n1)-c1ccccc1N(CC)S2(=O)=O | -22% | . | . | . | 16µM* | 23µM*
CCc1c(C)c(C#N)c2nc3ccccc3n2c1Nc1cccc(C(F)(F)F)c1 | ? | . | . | . | 16µM* | 16µM*
COc1ccccc1N1CCN(c2ccc3c(c2)S(=O)(=O)c2cccc(C(=O)NCc4ccc(F)cc4)c2C3=O)CC1 | -6% | -1% | -6 | -4% | 2.6µM* | ?
O=C(Nn1c(-c2cccc(Cl)c2)nc2ccccc2c1=O)c1ccccc1Br | 1% | . | . | . | . | .
O=C(Cn1cnc2onc(-c3ccc(F)cc3)c2c1=O)Nc1ccc(F)c(Cl)c1 | -14% | . | . | . | ? | 9.2µM*
CCOc1ccc(C(=O)Nc2ccc3c(c2)OCCO3)cc1[N+](=O)[O-] | -5% | 4% | -58* | 11% | -14% | 17%
